Test results as given in PubChem BioAssay AID720650 (Broad Institute, 2013).
A number with no mark means an inactive call. Calls of active or inactive are those of the source. How the calls were made is not given here.

Test: C difficile toxins, biochemical counterscreen, UDPG substrate absence, confirmatory dose response (AID 720650)
Settings: series mostly up to 19.5 µM; activity change, negative = inhibition: at the top concentration

Row | SMILES | activity change, negative = inhibition | AC50
1 | CC(=O)Nc1ccc(S(=O)(=O)N2CCCC(C(=O)O)C2)cc1 (stereo unspecified) | -9.46% | 
2 | S=C(c1cn(Cc2ccccc2)c2ccccc12)N1CCOCC1 | -10.2% | 
3 | O=C(COc1ccc(/C=N/NC(=O)c2ccc(O)cc2)cc1)Nc1cccc([N+](=O)[O-])c1 | -5.22% | 
4 | O=C(Nc1ccc(O)cc1)/C(=C\c1ccncc1)NC(=O)c1ccccc1 |  | 11.8 µM (active)
5 | O=C(N/N=C/c1ccccn1)c1ccc([N+](=O)[O-])cc1Cl | -1.86% | 
6 | Cc1ccc(S(=O)(=O)/N=C(/Nc2cccc(O)c2)c2ccccc2)cc1 | -15.3% | 
7 | CCn1c(SCC(=O)OC)nnc1-c1ccccc1 | -3.54% | 
8 | COc1ccc(C2=NS(=O)(=O)N(C)C(C(=O)N3CCN(C)CC3)=C2)cc1 | -7.42% | 
9 | COc1cc(/C(C)=N/NC(=O)CSc2nnc(C)s2)ccc1O | 3.12% | 
10 | O=C(CCC(=O)N1CCSc2ccccc21)Nc1cccc(F)c1 | -8.2% | 
11 | O=C(NCc1nnc2c(C(F)(F)F)cc(Cl)cn12)c1cccnc1 | -5.93% | 
12 | COc1ccc(-c2ccc3c(c2)[C@@H]2[C@@H](CCN2C(=O)C2CC2)[C@H](CO)N3C)cc1 |  | 14.8 µM (active)
13 | COc1ccc(C(=O)Nc2ccccc2C(=O)O)cc1Cl |  | > 39 µM
14 | CCOCCCNC(=O)C1CCN(S(=O)(=O)c2c(C)noc2/C=C\c2ccc(OC)cc2)CC1 |  | inactive
15 | Cc1noc(C)c1NC(=O)N(C)C[C@@H]1Oc2ccc(NC(=O)C3CCCCC3)cc2C(=O)N([C@@H](C)CO)C[C@H]1C | -8.93% | 
16 | COc1ccc(C2=NS(=O)(=O)N(C)C(C(=O)NC(C)c3ccccc3)=C2)cc1 (stereo unspecified) | -15.3% | 
